# Test results as given in the antibiotic and cytotoxicity screens of Wong et al. (2023).
# Screen size: about 39,000 compounds; about 3,300 (8.5%) were called active. What follows is part of a selection rich in actives, with near analogues and random picks from the rest.
# System: HepG2
# Experiment: cytotoxicity call (relative viability < 0.9)
# Conditions: 10 µM
row,Structure (SMILES),cytotoxicity call
1,COc1ccc(NC(=O)Nc2ccc3c(c2)C(=O)N([C@H](C)CO)C[C@@H](C)[C@@H](CN(C)S(=O)(=O)c2ccc(F)cc2)OCCCC[C@H](C)O3)cc1,inactive
2,C[C@@H]1CN([C@@H](C)CO)C(=O)Cc2cc(NC(=O)Cc3ccccc3)ccc2O[C@@H]1CN(C)S(=O)(=O)c1cccs1,active
3,C[C@@H]1CN([C@@H](C)CO)C(=O)c2c(c3ccccc3n2C)-c2ccccc2CO[C@H]1CN(C)S(C)(=O)=O,inactive
4,C[C@@H]1CCCCO[C@@H](CN(C)S(=O)(=O)c2ccc(Cl)cc2)[C@H](C)CN([C@@H](C)CO)C(=O)c2cc(NC(=O)NC3CCCCC3)ccc2O1,inactive
5,NC(=S)c1ccc(-n2cncn2)nc1,inactive
6,C[C@H]1CN([C@@H](C)CO)C(=O)Cc2cc(NC(=O)Nc3ccc(F)cc3)ccc2O[C@@H]1CN(C)CC1CCCCC1,active
7,CC(C)NC(=O)Nc1ccc2c(c1)C(=O)N([C@@H](C)CO)C[C@H](C)[C@@H](CN(C)C(=O)Nc1ccc(F)cc1)OCCCC[C@@H](C)O2,inactive
8,C[C@@H]1CN([C@@H](C)CO)C(=O)Cc2cc(NC(=O)Nc3ccccc3)ccc2O[C@H]1CN(C)C(=O)Nc1cccc2ccccc12,inactive
9,NCc1ccc(Br)s1,inactive
10,C[C@@H]1CCCCO[C@@H](CN(C)Cc2ccc(C(F)(F)F)cc2)[C@H](C)CN([C@H](C)CO)C(=O)c2cc(NC(=O)Nc3ccc4c(c3)OCO4)ccc2O1,active
11,C[C@@H]1CN([C@@H](C)CO)C(=O)c2cc(NC(=O)c3ccncc3)ccc2O[C@@H]1CN(C)Cc1ccc(Oc2ccccc2)cc1,inactive
12,CC(C)(C)S(=O)N1Cc2cc(C(=O)Nc3ccc(-c4ccccc4)cc3)nc(-c3cccc(C#CCC4CCCC4)c3)c2[C@@H]1CCO (some centres undefined),inactive
13,C[C@H](CO)N1C[C@H](C)[C@H](CN(C)S(=O)(=O)c2ccc(Cl)cc2)OCCCC[C@H](C)Oc2ccc(NC(=O)NC3CCCCC3)cc2C1=O,inactive
14,C[C@@H]1CN([C@@H](C)CO)C(=O)c2cc(NC(=O)c3ccccc3)ccc2O[C@@H](C)CCCCO[C@H]1CN(C)C(=O)Cc1ccccc1,inactive
15,COc1ccc(NC(=O)N(C)C[C@H]2Oc3ncc(C#C[C@H](C)O)cc3C(=O)N([C@@H](C)CO)C[C@H]2C)cc1,inactive
16,C[C@H]1CN([C@@H](C)CO)C(=O)CCCn2nncc2CO[C@H]1CN(C)S(=O)(=O)c1ccc(C#N)cc1,inactive
17,COc1ccc(S(=O)(=O)N(C)C[C@H]2Oc3ccc(NS(=O)(=O)c4ccccc4)cc3C(=O)N([C@H](C)CO)C[C@@H]2C)cc1,inactive
18,COc1ccc(CN(C)C[C@@H]2OCCCC[C@@H](C)Oc3ccc(NC(=O)NC(C)C)cc3C(=O)N([C@H](C)CO)C[C@@H]2C)cc1,inactive
19,C[C@@H]1CCCCO[C@@H](CN(C)C(=O)Nc2cccc3ccccc23)[C@H](C)CN([C@@H](C)CO)C(=O)c2cc(NC(=O)NC3CCCCC3)ccc2O1,inactive
20,CC(=O)N(C)C[C@H]1Oc2ncc(C#C[C@@H](C)O)cc2C(=O)N([C@@H](C)CO)C[C@H]1C,inactive
21,C[C@H]1CN([C@@H](C)CO)C(=O)Cc2cc(NC(=O)Cc3cn(C)c4ccccc34)ccc2O[C@@H]1CN(C)Cc1ccc(Oc2ccccc2)cc1,inactive
22,C[C@H](CO)N1C[C@H](C)[C@H](CN(C)S(=O)(=O)c2ccc(Cl)cc2)Oc2c(NC(=O)c3cnccn3)cccc2C1=O,inactive
23,C[C@@H]1CN([C@H](C)CO)C(=O)c2c(c3ccccc3n2C)-c2ccccc2CO[C@H]1CN(C)C(=O)Nc1ccccc1C(F)(F)F,inactive
24,O=C(N[C@H](c1ccc(Cl)cc1)c1cnccn1)C1CCN(Cc2ccc(Oc3ccccc3)cc2)CC1,active
25,O=C(CN1CCOCC1)N[C@@H]1CC[C@H](CCn2cc(C3CC3)nn2)O[C@@H]1CO,inactive

row,Structure (SMILES),cytotoxicity call
1,CC(C)NC(=O)N(C)C[C@H]1OCCCC[C@H](C)Oc2ccc(NS(C)(=O)=O)cc2C(=O)N([C@H](C)CO)C[C@@H]1C,inactive
2,O=C(CCCCCCC(=O)Nc1ccc([C@H]2O[C@@H](CN3CCCCCCC3)C[C@H](c3ccccc3)O2)cc1)NO,inactive
3,O=c1nc[nH]c2ncccc12,inactive
4,Cc1noc(C)c1S(=O)(=O)N(C)C[C@@H]1Oc2ccc(NS(=O)(=O)c3cccs3)cc2CC(=O)N([C@H](C)CO)C[C@@H]1C,inactive
5,Cc1noc(C)c1NC(=O)Nc1ccc2c(c1)C(=O)N([C@H](C)CO)C[C@H](C)[C@H](CN(C)Cc1ccc(C(=O)Nc3ccccc3N)cc1)OCCCC[C@@H](C)O2,inactive
6,C[C@H](CO)N1C[C@H](C)[C@H](CN(C)S(=O)(=O)c2ccccc2)OCCCC[C@H](C)Oc2ccc(NC(=O)NC3CCCCC3)cc2C1=O,active
7,CC(C)NCC(O)c1ccc2ccccc2c1.Cl (centres undefined),inactive
8,Cc1ccc(S(=O)(=O)Nc2ccc3c(c2)C(=O)N([C@H](C)CO)C[C@@H](C)[C@H](CN(C)Cc2ccc(C(F)(F)F)cc2)OCCCC[C@@H](C)O3)cc1,active
9,C[N+](C)(C)CCCC[C@@H]1NC(=O)[C@H]2C[C@@H](C(=O)NCCCCCCN)[C@@H](c3ccc(O)cc3)N2C1=O,inactive
10,O=C(C[C@@H]1CC[C@@H]2[C@H](COC[C@H](O)CN2CC2CCOCC2)O1)N1CCOCC1,inactive
11,C[C@H]1CN([C@@H](C)CO)C(=O)c2c(c3ccccc3n2C)-c2ccccc2CO[C@H]1CN(C)Cc1ccccc1,inactive
12,CCC(=O)O[C@H]1[C@@H]2CC3=C4CC(=O)O[C@@H](c5ccoc5)[C@]4(C)CC[C@@H]3[C@@](C)(C2=O)[C@@H](CC(=O)OC)C1(C)C,inactive
13,NC1(C(=O)Nc2ccc3nc(-c4ccc(F)cc4)oc3c2)CC1,inactive
14,COc1cccc(-c2cn(CC[C@@H]3CC[C@@H](NS(=O)(=O)c4ccccc4Cl)[C@H](CO)O3)nn2)c1,inactive
15,N[C@@H](Cc1ccc2nonc2c1)C(=O)O,inactive
16,COc1ccc(S(=O)(=O)N(C)C[C@H]2OCCCC[C@@H](C)Oc3ccc(NS(=O)(=O)c4cn(C)cn4)cc3C(=O)N([C@H](C)CO)C[C@H]2C)cc1,active
17,Cc1ccc(S(=O)(=O)N(C)C[C@@H]2Oc3cc(C#Cc4ccccc4)ccc3S(=O)(=O)N([C@@H](C)CO)C[C@H]2C)cc1,inactive
18,COc1ccc(NC(=O)Nc2ccc3c(c2)[C@@H]2C[C@@H](CC(=O)N4CCN(C)CC4)O[C@@H](CO)[C@@H]2O3)cc1,inactive
19,COCCOC(=O)N1C(=O)[C@@]2(c3cc(C#CCC(C(=O)OC)C(=O)OC)ccc31)[C@H](C(=O)N1CCCCCCC1)[C@H]1C(=O)O[C@H](c3ccccc3)[C@H](c3ccccc3)N1[C@@H]2c1ccc(OCCO)cc1,inactive
20,O=C(C[C@H]1CC[C@H]2[C@@H](COC[C@@H](O)CN2S(=O)(=O)c2ccc(F)cc2)O1)N1CCc2ccccc2C1,inactive
21,C[C@H]1CN([C@@H](C)CO)C(=O)c2cc(NS(=O)(=O)c3ccccc3)ccc2O[C@H]1CN(C)S(=O)(=O)c1cccs1,inactive
22,COc1ccc(S(=O)(=O)Nc2ccc3c(c2)C(=O)N([C@@H](C)CO)C[C@H](C)[C@H](CN(C)Cc2ccc(C(F)(F)F)cc2)OCCCC[C@H](C)O3)cc1,active
23,O=C([C@@H]1N[C@@H]2c3ccc(-c4ccc(F)cc4)c(=O)n3C[C@@H]2[C@H]1CO)N1CCOCC1,inactive
24,O=C1/C(=C/C=C/c2ccco2)CCC/C1=C\C=C\c1ccco1,inactive
25,C[C@@H]1CCCCO[C@@H](CN(C)CC2CCCCC2)[C@@H](C)CN([C@@H](C)CO)C(=O)c2cc(N(C)C)ccc2O1,inactive

row,Structure (SMILES),cytotoxicity call
1,Cc1noc(C)c1S(=O)(=O)Nc1ccc2c(c1)C(=O)N([C@@H](C)CO)C[C@H](C)[C@@H](CN(C)C(=O)NC(C)C)O2,inactive
2,C[C@H]1CN([C@@H](C)CO)C(=O)c2cc(NS(C)(=O)=O)ccc2O[C@@H]1CN(C)S(=O)(=O)c1ccccc1,inactive
3,O=C(Nc1cccc2ccccc12)c1ccc(C(F)(F)F)cc1,inactive
4,C[C@@H]1CN([C@@H](C)CO)C(=O)c2cc(NC(=O)CCN3CCOCC3)ccc2O[C@@H]1CN(C)S(=O)(=O)c1ccc(Cl)cc1,inactive
5,C[C@@H]1CN([C@H](C)CO)C(=O)c2cc(NS(=O)(=O)c3cccs3)ccc2O[C@@H](C)CCCCO[C@H]1CN(C)C(=O)NC1CCCCC1,inactive
6,CNC(=O)[C@H]1C[C@H]2CCN(S(=O)(=O)N(C)C)C[C@H]2O1,inactive
7,COc1ccc(NC(=O)N(C)C[C@H]2OCCCC[C@H](C)Oc3ccc(NC(=O)Nc4cccc5ccccc45)cc3C(=O)N([C@@H](C)CO)C[C@H]2C)cc1,inactive
8,C[C@@H]1CN([C@H](C)CO)C(=O)c2cc(NS(=O)(=O)c3ccc(Cl)cc3)ccc2O[C@@H](C)CCCCO[C@H]1CN(C)C(=O)Nc1ccc(C(F)(F)F)cc1,active
9,COCC#Cc1ccc2c(c1)O[C@H](CN(C)S(=O)(=O)c1cccc(F)c1)[C@@H](C)CN([C@H](C)CO)S2(=O)=O,inactive
10,Cc1noc(C)c1S(=O)(=O)Nc1ccc2c(c1)C(=O)N([C@H](C)CO)C[C@@H](C)[C@H](CN(C)CC1CCCCC1)OCCCC[C@@H](C)O2,inactive
11,C[C@H](CO)N1C[C@H](C)[C@H](CN(C)S(=O)(=O)c2ccc(Cl)cc2)Oc2ccc(NC(=O)Nc3ccc(C(F)(F)F)cc3)cc2C1=O,active
12,Oc1ccc(Cl)c2cccnc12 [listing 2 of 2 here],active
13,CC(C)NC(=O)Nc1cccc2c1O[C@H](CN(C)C(=O)Nc1ccc3c(c1)OCO3)[C@H](C)CN([C@H](C)CO)C2=O,inactive
14,C[C@@H]1CCCCO[C@@H](CN(C)CC2CCCCC2)[C@H](C)CN([C@@H](C)CO)C(=O)c2cc(NC(=O)C3CCCCC3)ccc2O1,inactive
15,COc1ccc([Si](C)(C)[C@H]2[C@H](CCn3cc([C@H](O)c4ccccc4)nn3)O[C@@]3(C(=O)N(Cc4cccc(N5C(=O)c6cccc7cccc5c67)c4)c4ccccc43)[C@@H]2C)cc1,inactive
16,C[C@H](CO)N1C[C@H](C)[C@H](CN(C)C(=O)CN2CCOCC2)Oc2ncc(C3=CCCCC3)cc2C1=O,inactive
17,C[C@H]1CN([C@@H](C)CO)C(=O)c2cc(NC(=O)Nc3ccc(C(F)(F)F)cc3)ccc2O[C@H]1CN(C)Cc1ccc(C(F)(F)F)cc1,inactive
18,Oc1ccc(Cl)c2cccnc12 [listing 1 of 2 here],active
19,C[C@H]1CN([C@@H](C)CO)C(=O)Cc2cc(NC(=O)Cc3cn(C)c4ccccc34)ccc2O[C@@H]1CN(C)Cc1ccc(C(F)(F)F)cc1,active
20,C[C@H](CO)N1C[C@H](C)[C@H](CN(C)S(=O)(=O)c2ccccc2)Oc2ccc(NC(=O)c3ccncc3)cc2C1=O,inactive
21,C[C@H]1CN([C@@H](C)CO)C(=O)c2cccc(NC(=O)c3cnccn3)c2O[C@@H]1CN(C)S(=O)(=O)c1ccccc1,inactive
22,C[C@H]1CN([C@@H](C)CO)C(=O)c2c(c3ccccc3n2C)-c2ccccc2CO[C@H]1CN(C)C(=O)Nc1ccc(-c2ccccc2)cc1,active
23,CC(C)NC(=O)N(C)C[C@@H]1Oc2c(NC(=O)Nc3ccc4c(c3)OCO4)cccc2C(=O)N([C@@H](C)CO)C[C@H]1C,active
24,COc1ccc(NC(=O)Nc2ccc3c(c2)C(=O)N([C@@H](C)CO)C[C@H](C)[C@@H](CN(C)C(=O)C2CCCCC2)OCCCC[C@@H](C)O3)cc1,inactive
